These results are taken from PubChem BioAssay (NCI).

Structures are written as SMILES. The panel holds about 83,000 compounds, 20% with a hit somewhere; the sample as a whole holds those more often.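 Single-dose data. Exposure time 48 hours. Values below 10 considered active.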 Values without a mark were called inactive. Calls of active or inactive are those of the source.

Holding throughout (assay): NCI-60 one-dose screen, 48 h (100 = growth as untreated, 0 = no growth, -100 = all killed)
Common to all, as to conditions: 10 µM unless noted

Experiment [1] concerns NCI-H23 lung.
For experiment [2], the system named is NCI-H226 lung.
The test system of experiment [3] is NCI-H322M lung.
The subject of experiment [4] is HOP-62 NSCLC.
In experiment [5] the test system is NCI-H460 lung.
In experiment [6] the test system is HOP-92 NSCLC.
The test system of experiment [7] is NCI-H522 lung.
In experiment [8] the test system is A549/ATCC NSCLC.
Experiment [9] concerns 786-0 renal.
Experiment [10] has as its system COLO 205 colon.

As for `COc1cc(-c2n/c(=C\c3c(O)[nH]c4ccc(Cl)cc34)cc3c2=Nc2ccccc2-3)cc(OC)c1OC`, the growth in experiment [1] is -2.92% (active); in experiment [2], 62.6%; in experiment [3], 68%; in [4] it was -8.81% (active); in [5], -38% (active); in experiment [6], -25.4% (active). Also, the growth in experiment [7] was -0.596% (active); in experiment [8], -39.4% (active); in experiment [9] it was -37.1% (active); in experiment [10], 8.86% (active).

`COc1ccc(C(=O)/C=C/c2c(C(F)(F)F)nc3sccn23)cc1OC`: the growth in [1] is 22.7%; in [2] it was 53.5%; in experiment [3], 34.6%; in experiment [4], 25%; in [5], -46.6% (active); in experiment [6], 78.2%. The growth is 93.1% in experiment [7], 73.8% in [8], 32% in experiment [9] and 27.3% in experiment [10].

With `Cc1cccc(Cc2cnc(NC(=O)c3ccc4nnsc4c3)s2)c1`, the growth is 92.7% in experiment [1]; 102% in [2]; 97.4% in experiment [3]; 79.8% in [4]; 114% in [5]; 74.7% in experiment [6]. For the same molecule, the growth in [7] was 77%; in experiment [8], 96.2%; in experiment [9], 96%; in experiment [10], 94.8%.

On to `COc1nc(N(C)O)nc(N(C)O)n1`, for which the growth in [1] was 43.9%; in [2], 49.3%; in experiment [3], 37.7%; in [4], 26.6%; in experiment [5], 8.71% (active); in experiment [6], 52.8%. In addition, the growth in [7] is 56.5%; in experiment [8] it was 33.7%; in [9], 8.76% (active); in experiment [10] it was 19.6%.

`COCN1CCC2N(COC)CCC3N(COC)CCC1N23` (stereo not given): the growth in experiment [1] was 105%; in experiment [2], 111%; in experiment [3], 124%; in experiment [4] it was 107%; in [5] it was 109%; in [6], 96.3%. Besides, the growth in experiment [7] is 107%; in experiment [8] it was 97.1%; in experiment [9], 109%; in [10] it was 94.7%.

As for `CC(C)(C)n1cc(-c2ccnc(NCCCNS(=O)(=O)c3ccccc3)c2)c(-c2ccccc2)n1`, the growth in experiment [1] is 76.9%; in [2], 82.5%; in experiment [3], 88.9%; in experiment [4], 90.7%; in [5], 78.9%; in experiment [6] it was 24.5%. The growth was 74.6% in [7], 63.5% in experiment [8], 56.4% in experiment [9] and 57.4% in experiment [10].

Turning to `O=C1/C(=C/c2ccc(Br)cc2)C=C(c2ccccc2)N1CCc1ccccc1`, the growth in [1] was 40%; in experiment [2], -1.06% (active); in [3], 54.3%; in [4], -56.9% (active); in experiment [5] it was 25.6%; in experiment [6] it was -13.9% (active). The growth in experiment [7] is 31.2%; in experiment [8], 8.19% (active); in experiment [9], -8.73% (active); in experiment [10] it was 30.4%.

On to `Cn1cc2c(c1)-c1nc(Nc3ccccc3)ncc1CC2`, for which the growth in experiment [1] is 38.3%; in experiment [2] it was 51.7%; in [3] it was 52.9%; in experiment [4] it was 69.2%; in experiment [5], 42.5%; in experiment [6] it was 70.6%. Further, the growth in experiment [7] was 84.9%; in experiment [8] it was 72%; in experiment [9], 87.2%; in experiment [10], 76.7%.

`Cn1cc(-c2csc(-c3cccc(F)c3)n2)c2cccnc21`: the growth in [1] is -62.7% [100 µM] (active); in [2], -14.4% [100 µM] (active); in [3], -22% [100 µM] (active); in experiment [4], -69.2% [100 µM] (active); in experiment [5] it was -59.6% [100 µM] (active); in experiment [6], -59.6% [100 µM] (active). Moreover, the growth in experiment [7] is -27.6% [100 µM] (active); in [8], 1% [100 µM] (active); in experiment [9] it was -81.6% [100 µM] (active); in experiment [10], -66.5% [100 µM] (active).

As to `O=C(/C=C/c1ccco1)c1ccc(Nc2nc(Nc3ccc(F)cc3)nc(Nc3ccc(Cl)cc3)n2)cc1`, the growth is 59.5% in [1]; 86% in experiment [2]; 48.3% in experiment [3]; 96.2% in experiment [4]; 61.7% in [5]; 44.2% in experiment [6]. In addition, the growth in [7] was 76.8%; in [8], 38.3%; in experiment [9], 84.4%; in [10] it was 35.9%.

Regarding `CC(C)(C)CC(C)(C)Nc1c(-c2ccncc2)nc2cnccn12`, the growth is 99.2% in experiment [1]; 90.3% in experiment [2]; 103% in experiment [3]; 104% in [4]; 105% in experiment [5]; 87.1% in [6]. The growth was 87.1% in experiment [7], 96.4% in [8], 96.6% in experiment [9] and 101% in [10].

For the molecule `OC(c1cccc(-n2ccc(C(F)(F)F)n2)c1)c1cnccc1NC1CCCCCC1` (stereo not given), the growth in experiment [1] is 53.1%; in experiment [2], 67.3%; in experiment [3], 6.47% (active); in experiment [4], 73.7%; in experiment [5], -64.6% (active); in [6] it was -5.13% (active). For the same molecule, the growth in [7] is 43.9%; in [8] it was 50.2%; in [9], 28.9%; in experiment [10], -47.2% (active).

For `COc1ccc(CN2C(=O)C(Cl)=C(Nc3cccc(C(F)(F)F)c3)C2=O)cc1`, the growth in experiment [1] was 36.8%; in experiment [2], 49.5%; in experiment [3], 84.3%; in experiment [4], 28.3%; in [5] it was 22%; in experiment [6] it was -17.2% (active). In addition, the growth in [7] was 40.6%; in experiment [8], 59.2%; in experiment [9], 37.8%; in [10] it was 36.5%.
